{
  "source": "PubChem BioAssay AID1058",
  "about": "(Emory University Molecular Libraries Screening Center, 2008)",
  "target": "Mothers against decapentaplegic homolog 3 (Homo sapiens) (UniProt P84022)",
  "sequence (P84022 whole entry, looked up)": "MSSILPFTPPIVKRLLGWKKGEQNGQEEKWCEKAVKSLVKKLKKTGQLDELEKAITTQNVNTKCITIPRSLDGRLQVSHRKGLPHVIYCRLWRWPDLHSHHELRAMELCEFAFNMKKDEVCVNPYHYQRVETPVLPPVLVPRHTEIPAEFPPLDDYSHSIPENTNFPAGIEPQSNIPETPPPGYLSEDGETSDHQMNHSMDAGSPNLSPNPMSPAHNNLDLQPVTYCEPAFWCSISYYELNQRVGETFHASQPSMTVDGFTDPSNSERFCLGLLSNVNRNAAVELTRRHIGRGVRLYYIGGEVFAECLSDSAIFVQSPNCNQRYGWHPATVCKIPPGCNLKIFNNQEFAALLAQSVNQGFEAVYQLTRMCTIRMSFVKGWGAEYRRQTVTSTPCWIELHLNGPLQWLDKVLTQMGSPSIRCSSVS",
  "assay": "Smad3 binding inhibitors, lysate ELISA, dose response, cell lysate, secondary confirmation, chemiluminescent ELISA, HEK293 lysate (AID 1058)",
  "note": "Measured potencies and affinities stand elsewhere. The source made the active and inactive calls.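 How the source made its calls: active means fitted IC50 of 30 µM or less, with percent of control binding at that IC50 of 60 or less; inactive means the rest.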",
  "data": [
    {"smiles": "Oc1cc2c(cc1C(c1ccc(F)cc1)N1CCOCC1)OCO2", "note": "(stereo unspecified)", "values": [
      {"measurement": "outcome", "result": "inactive"}
    ]}
  ]
}
